The source of these data is PubChem BioAssay AID593 (National Center for Advancing Translational Sciences (NCATS), 2007).

Structures are written as SMILES. Out of some 59,000 compounds screened, about 540 (0.92%) were called active. Roughly 33% stayed inconclusive and do not appear here. Rule as the data show it: active = max fluorescein-equivalent concentration above about 10 nM; inconclusive = between about 1.1 nM and that limit; inactive = weaker than that. The sample as a whole holds a higher share of actives than the screen did. A structure can be active in one record and inactive in another.

A short description of this experiment: qHTS Assay for Spectroscopic Profiling in Fluorescein Spectral Region. The settings on record: Compound autofluorescence, 480/540 nm; max fluorescein-equivalent concentration: hits give high values; outcome: fluorescein-equivalent. A digest of the protocol:
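Autofluorescence profiling; 100 mM Tris, pH 8.0; incubation 15 min at RT; ex/em 480/540 nm; result as fluorescein-equivalent concentration.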
With `C/C=C1\C(=O)C[C@@H]2[C@@H]3CCC4=CC(=O)CC[C@@]4(C)[C@H]3CC[C@@]12C`, the max fluorescein-equivalent concentration entry was “inactive”. On the same count and under the same terms, the result for `O=c1[nH]nc(Cc2ccccn2)c2ccccc12` reads “inactive”; that for `CCON=C1C(C)(C)C(C)(C)C(C)(C)C1(C)C`, “inactive”. `Cc1ccc(C)c(NC(=O)C2CC(=O)N(C(C)C)C2)c1` (configuration not stated): the max fluorescein-equivalent concentration entry was “inactive”. Consider `CC(=O)NS(=O)(=O)c1ccccc1`, for which the max fluorescein-equivalent concentration result is “inactive”. With `Cc1ccsc1C(=O)OCC(=O)c1cc2ccccc2o1`, the max fluorescein-equivalent concentration entry was “inactive”. For the compound `CNC(=O)c1cc2c(ccc3ccccc32)oc1=N`, the max fluorescein-equivalent concentration entry is “inactive”. Take `CS(=O)(=O)N(C(=O)NC(=O)NC1CCS(=O)(=O)C1)C1CCCCC1` (configuration not stated): the max fluorescein-equivalent concentration entry was “inactive”. Take `COc1ccccc1N1CCN(Cc2nnnn2CCc2ccccc2)CC1`: the max fluorescein-equivalent concentration entry is “inactive”. With `O=C(CNS(=O)(=O)c1cccc(C(F)(F)F)c1)Nc1ccccc1F`, the max fluorescein-equivalent concentration result was “inactive”. The same measure, in the same setting: the result for `CN1CCN(c2ccc(NC(=O)COc3ccc(Cl)cc3Cl)cc2)CC1` reads “inactive”; that for `CC1(C)S[C@@H]2[C@@H](NC(=O)[C@@H](N)c3ccccc3)C(=O)N2[C@H]1C(=O)O`, “inactive”.

As to `CCN1CCN(C(=O)CN(C)S(=O)(=O)c2ccc(OC)cc2)CC1`, the max fluorescein-equivalent concentration result is “inactive”. For `FC(F)(F)c1ccccc1-c1cc(NCc2ccccc2)ncn1`, the max fluorescein-equivalent concentration entry was “inactive”. Take `CCCn1c(=O)c2[nH]c(C3CCCC3)nc2n(CCC)c1=O`: the max fluorescein-equivalent concentration is 11 nM (active) and the outcome was inactive. For `CCN(CC)S(=O)(=O)c1ccc2nc(CSc3nnnn3-c3ccc(O)cc3)[nH]c2c1`, the max fluorescein-equivalent concentration entry was “inactive”. As to `COc1ccccc1CNc1nc(-c2c(C)noc2C)nc2ccccc12`, the max fluorescein-equivalent concentration entry was “inactive”. With `CCn1c(=N)c(S(=O)(=O)c2ccc(F)cc2)cc2c(=O)n3ccccc3nc21`, the max fluorescein-equivalent concentration is 29 nM (active). For the compound `CCOc1ccc(NS(=O)(=O)c2ccc(OCC(=O)NCCCOC)cc2)cc1`, the max fluorescein-equivalent concentration entry was “inactive”. The same measure, in the same setting: the result for `O=c1cc(-c2ccc(O)c(O)c2)oc2cccc(O)c12` reads “inactive”; that for `Cc1ccccc1-c1nc(N(C)Cc2ccco2)c2ccccc2n1`, “inactive”; that for `CCCOc1ccccc1-c1nc(SCCC(=O)O)n[nH]1`, “inactive”. Take `CC(C)c1nc2oc3c(N4CCN(C)CC4)ncnc3c2c2c1CCC2`: the max fluorescein-equivalent concentration entry was “inactive”. `CC(=O)c1cc2c(cc1N)OCO2`: the max fluorescein-equivalent concentration result is “inactive”.

Regarding `Cc1cccn2c(=O)c3cc(C#N)c(=NC(=O)c4cccnc4)n(CC4CCCO4)c3nc12` (configuration not stated), the max fluorescein-equivalent concentration was 18 nM (active). Same read-out and setting: the entry for `CCn1c(=N)c(C(=O)NCCCOC)cc2c(=O)n3cccc(C)c3nc21` is “inactive”.

On to `O=C(c1ccncc1)N1CCC2(CCCN(C(c3ccccc3)c3ccccc3)C2)CC1`, for which the max fluorescein-equivalent concentration result is “inactive”. Same read-out and setting: the figure for `COc1ccc2oc(=O)c(C(=O)O)cc2c1` is 19 nM (active); for `CCn1c(Cc2ccccc2)nnc1SCC(=O)Nc1ccccc1` it is “inactive”. For `COc1ccc(-c2nc3cnc(Oc4ccccc4)nc3n(Cc3cccs3)c2=O)cc1`, the max fluorescein-equivalent concentration result was “inactive”. `Cc1ccc(-c2noc(CN3CCN(Cc4ccccc4)CC3)n2)cc1`: the max fluorescein-equivalent concentration entry is “inactive”. In the case of `CN(C)/C=C1/Nc2ccccc2C1=O`, the max fluorescein-equivalent concentration entry is “inactive”. As to `FC(F)(F)c1nnc2sc(-c3ccco3)nn12`, the max fluorescein-equivalent concentration entry was “inactive”. In the case of `CC(C)NC(=O)N1CC[C@@]2(CCCN(C(=O)c3cccn3C)C2)C1`, the max fluorescein-equivalent concentration entry was “inactive”. Consider `S=c1[nH]nc(SCc2ccccc2Cl)c2[nH]cnc12`, for which the max fluorescein-equivalent concentration result was “inactive”. Still for that read-out and setting: the result for `COc1cc(OC)cc(C(=O)Nc2ccc(-c3nc4ccccc4o3)c(O)c2)c1` reads “inactive”; that for `Cc1cccc2cc(C#N)c(N3CCCC3)nc12`, “inactive”; that for `COc1cccc(NC(=O)CN(C)S(=O)(=O)c2ccc(C)cc2)c1`, “inactive”. As for `CCOC(=O)c1cc2n(c1C)-c1ccccc1C2=O`, the max fluorescein-equivalent concentration entry was “inactive”. As for `CCNc1ncc2ncc(=O)n(Cc3cccc(OC)c3)c2n1`, the max fluorescein-equivalent concentration result was “inactive”. Consider `COc1ccc(-c2nc(SCC(=O)N3CCOCC3)n[nH]2)cc1`, for which the max fluorescein-equivalent concentration result is “inactive”. For the compound `O=CN1CCN(C2CC(=O)N(c3ccc4c(c3)OCO4)C2=O)CC1` (configuration not stated), the max fluorescein-equivalent concentration result was “inactive”. Turning to `CN(C)CCSS(=O)(=O)O`, the max fluorescein-equivalent concentration result is “inactive”. The same measure, in the same setting: the result for `CCCCCC(=O)Nc1ccc2oc(-c3ccncc3)nc2c1` reads “inactive”. Still for that read-out and setting: the result for `CC(=O)N1CCN(c2ccc(NCc3ccc(C(C)C)cc3)cc2)CC1` reads “inactive”; that for `CCOC(=O)C1C(=O)NC(N2CCN(c3ccccc3)CC2)=NC1c1ccco1` (configuration not stated), “inactive”.
